Measurements taken from publication PMC11006913.
Numbering of substitutions follows the chain as printed.

Legend:
Test in all cases: PBM; 200 nM protein, PBS
Conditions in all cases: dsDNA, one strand shown
NKX2-5 [1] = biological target: NKX2-5 (Homo sapiens, UniProt P52952 125-210, R139K)
HOXB6 [2] = biological target: HOXB6 (Homo sapiens, UniProt P17509 132-218, K202E)
NKX2-6 [3] = biological target: T1, NKX2-6 (Homo sapiens, UniProt A6NCS4 118-204)
T1 sequence: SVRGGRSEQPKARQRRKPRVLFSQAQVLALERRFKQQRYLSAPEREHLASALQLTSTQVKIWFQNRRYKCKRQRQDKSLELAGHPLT

NKX2-6 [4] = biological target: T2, NKX2-6 (Homo sapiens, UniProt A6NCS4 118-204, F151L)
T2 sequence: T1 sequence with F34L

NKX2-5 [5] = biological target: NKX2-5 (Homo sapiens, UniProt P52952 125-210)
HOXB6 [6] = biological target: HOXB6 (Homo sapiens, UniProt P17509 132-218)
HOXA4 [7] = biological target: HOXA4 (Homo sapiens, UniProt Q00056 201-287, W262R)
HOXA4 [8] = biological target: HOXA4 (Homo sapiens, UniProt Q00056 201-287, R217L)
HOXA4 [9] = biological target: HOXA4 (Homo sapiens, UniProt Q00056 201-287)
HOXA4 [10] = biological target: HOXA4 (Homo sapiens, UniProt Q00056 201-287, W262F)
HOXA2 [11] = biological target: HOXA2 (Homo sapiens, UniProt O43364 129-215, R185T)
MSX2 [12] = biological target: MSX2 (Homo sapiens, UniProt P35548 130-214, R199I)
HOXD13 [13] = biological target: HOXD13 (Homo sapiens, UniProt P35453 263-343, T313R)
HOXA2 [14] = biological target: HOXA2 (Homo sapiens, UniProt O43364 129-215, R185K)
HOXD13 [15] = biological target: HOXD13 (Homo sapiens, UniProt P35453 263-343)
MSX2 [16] = biological target: MSX2 (Homo sapiens, UniProt P35548 130-214)
VAX1 [17] = biological target: VAX1 (Homo sapiens, UniProt Q5SQQ9 86-172)
HOXD13 [18] = biological target: HOXD13 (Homo sapiens, UniProt P35453 263-343, T313A)
MSX2 [19] = biological target: MSX2 (Homo sapiens, UniProt P35548 130-214, F161Y)
VAX1 [20] = biological target: VAX1 (Homo sapiens, UniProt Q5SQQ9 86-172, T142I)
HOXA2 [21] = biological target: HOXA2 (Homo sapiens, UniProt O43364 129-215, Y150S)
HOXA2 [22] = biological target: HOXA2 (Homo sapiens, UniProt O43364 129-215)
VAX1 [23] = biological target: VAX1 (Homo sapiens, UniProt Q5SQQ9 86-172, K157R)
PRRX1 [24] = biological target: PRRX1 (Homo sapiens, UniProt P54821 80-166, F113S)
PRRX1 [25] = biological target: PRRX1 (Homo sapiens, UniProt P54821 80-166)
HOXA7 [26] = biological target: HOXA7 (Homo sapiens, UniProt P31268 116-202)
HOXA7 [27] = biological target: HOXA7 (Homo sapiens, UniProt P31268 116-202, W177C)
ALX4 [28] = biological target: ALX4 (Homo sapiens, UniProt Q9H161 200-286)
ALX4 [29] = biological target: ALX4 (Homo sapiens, UniProt Q9H161 200-286, Q225E)
Chain of ALX4 (Homo sapiens, UniProt Q9H161 200-286, Q225E) (Q9H161 200-286 Q225E): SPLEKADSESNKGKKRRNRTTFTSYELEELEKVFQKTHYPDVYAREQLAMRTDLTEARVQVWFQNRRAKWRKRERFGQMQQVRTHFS

Chain of NKX2-5 (Homo sapiens, UniProt P52952 125-210) (P52952 125-210): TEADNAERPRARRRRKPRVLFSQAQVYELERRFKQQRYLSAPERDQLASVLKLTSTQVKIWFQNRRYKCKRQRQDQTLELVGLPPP
Chain of NKX2-5 (Homo sapiens, UniProt P52952 125-210, R139K) (P52952 125-210 R139K): as the sequence (P52952 125-210) above, with R15K counted along it
Chain of HOXA4 (Homo sapiens, UniProt Q00056 201-287) (Q00056 201-287): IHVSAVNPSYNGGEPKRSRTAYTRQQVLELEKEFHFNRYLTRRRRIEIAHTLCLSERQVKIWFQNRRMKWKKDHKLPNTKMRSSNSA
Chain of HOXA4 (Homo sapiens, UniProt Q00056 201-287, W262R) (Q00056 201-287 W262R): as the sequence (Q00056 201-287) above, with W62R counted along it
Chain of HOXB6 (Homo sapiens, UniProt P17509 132-218, K202E) (P17509 132-218 K202E): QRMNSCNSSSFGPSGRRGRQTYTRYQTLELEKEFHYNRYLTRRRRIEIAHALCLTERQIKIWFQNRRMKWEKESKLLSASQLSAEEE
Chain of HOXB6 (Homo sapiens, UniProt P17509 132-218) (P17509 132-218): as the sequence (P17509 132-218 K202E) above, with E71K counted along it
Chain of HOXA4 (Homo sapiens, UniProt Q00056 201-287, W262F) (Q00056 201-287 W262F): as the sequence (Q00056 201-287) above, with W62F counted along it
Chain of HOXA4 (Homo sapiens, UniProt Q00056 201-287, R217L) (Q00056 201-287 R217L): as the sequence (Q00056 201-287) above, with R17L counted along it
Chain of ALX4 (Homo sapiens, UniProt Q9H161 200-286) (Q9H161 200-286): as the sequence (Q9H161 200-286 Q225E) above, with E26Q counted along it
Chain of VAX1 (Homo sapiens, UniProt Q5SQQ9 86-172, T142I) (Q5SQQ9 86-172 T142I): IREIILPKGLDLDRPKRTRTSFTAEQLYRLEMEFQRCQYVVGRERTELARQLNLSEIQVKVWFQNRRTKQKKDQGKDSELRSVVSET
Chain of HOXD13 (Homo sapiens, UniProt P35453 263-343, T313R) (P35453 263-343 T313R): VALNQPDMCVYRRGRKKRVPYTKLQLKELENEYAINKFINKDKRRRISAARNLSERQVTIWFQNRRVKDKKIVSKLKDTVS
Chain of VAX1 (Homo sapiens, UniProt Q5SQQ9 86-172) (Q5SQQ9 86-172): as the sequence (Q5SQQ9 86-172 T142I) above, with I57T counted along it
Chain of HOXD13 (Homo sapiens, UniProt P35453 263-343) (P35453 263-343): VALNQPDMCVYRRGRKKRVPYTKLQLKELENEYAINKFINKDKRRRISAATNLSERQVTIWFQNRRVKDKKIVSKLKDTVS
Chain of HOXA2 (Homo sapiens, UniProt O43364 129-215) (O43364 129-215): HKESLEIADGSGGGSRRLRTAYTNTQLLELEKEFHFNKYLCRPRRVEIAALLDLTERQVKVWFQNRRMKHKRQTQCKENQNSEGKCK
Chain of HOXA2 (Homo sapiens, UniProt O43364 129-215, Y150S) (O43364 129-215 Y150S): as the sequence (O43364 129-215) above, with Y22S counted along it
Chain of MSX2 (Homo sapiens, UniProt P35548 130-214, R199I) (P35548 130-214 R199I): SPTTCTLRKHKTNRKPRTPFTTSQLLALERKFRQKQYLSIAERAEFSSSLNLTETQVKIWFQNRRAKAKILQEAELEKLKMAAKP
Chain of HOXD13 (Homo sapiens, UniProt P35453 263-343, T313A) (P35453 263-343 T313A): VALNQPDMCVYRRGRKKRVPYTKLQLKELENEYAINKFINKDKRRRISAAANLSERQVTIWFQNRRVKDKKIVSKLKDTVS
Chain of VAX1 (Homo sapiens, UniProt Q5SQQ9 86-172, K157R) (Q5SQQ9 86-172 K157R): as the sequence (Q5SQQ9 86-172 T142I) above, with I57T, K72R counted along it
Chain of HOXA7 (Homo sapiens, UniProt P31268 116-202, W177C) (P31268 116-202 W177C): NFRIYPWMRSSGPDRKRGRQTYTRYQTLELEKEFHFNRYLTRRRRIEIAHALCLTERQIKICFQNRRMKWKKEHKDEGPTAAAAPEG
Chain of MSX2 (Homo sapiens, UniProt P35548 130-214) (P35548 130-214): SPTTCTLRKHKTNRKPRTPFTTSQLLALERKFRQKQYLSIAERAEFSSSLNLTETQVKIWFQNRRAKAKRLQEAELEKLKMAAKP
Chain of PRRX1 (Homo sapiens, UniProt P54821 80-166) (P54821 80-166): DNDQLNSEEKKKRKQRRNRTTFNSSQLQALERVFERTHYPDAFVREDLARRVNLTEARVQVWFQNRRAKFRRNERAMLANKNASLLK
Chain of HOXA2 (Homo sapiens, UniProt O43364 129-215, R185K) (O43364 129-215 R185K): as the sequence (O43364 129-215) above, with R57K counted along it
Chain of MSX2 (Homo sapiens, UniProt P35548 130-214, F161Y) (P35548 130-214 F161Y): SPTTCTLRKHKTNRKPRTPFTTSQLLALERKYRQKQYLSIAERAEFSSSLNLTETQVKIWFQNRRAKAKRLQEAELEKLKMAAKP
Chain of HOXA7 (Homo sapiens, UniProt P31268 116-202) (P31268 116-202): as the sequence (P31268 116-202 W177C) above, with C62W counted along it
Chain of HOXA2 (Homo sapiens, UniProt O43364 129-215, R185T) (O43364 129-215 R185T): as the sequence (O43364 129-215) above, with R57T counted along it
Chain of PRRX1 (Homo sapiens, UniProt P54821 80-166, F113S) (P54821 80-166 F113S): as the sequence (P54821 80-166) above, with F34S counted along it

TCACTTAA
binding signal (NKX2-5 [1]): 12.2 upbm affinity estimate (log intensity, higher = more binding, comparable within an allelic series) | binding signal (HOXB6 [2]): 9.72 upbm affinity estimate (log intensity, higher = more binding, comparable within an allelic series) | binding signal (NKX2-6 [3]): 13.4 upbm affinity estimate (log intensity, higher = more binding, comparable within an allelic series) | binding signal (NKX2-6 [4]): 10.6 upbm affinity estimate (log intensity, higher = more binding, comparable within an allelic series) | binding signal (NKX2-5 [5]): 12.3 upbm affinity estimate (log intensity, higher = more binding, comparable within an allelic series) | binding signal (HOXB6 [6]): 10.7 upbm affinity estimate (log intensity, higher = more binding, comparable within an allelic series)

CACCCCCG
binding signal (NKX2-5 [1]): 8.95 upbm affinity estimate (log intensity, higher = more binding, comparable within an allelic series) | binding signal (HOXA4 [7]): 9.9 upbm affinity estimate (log intensity, higher = more binding, comparable within an allelic series) | binding signal (HOXA4 [8]): 9.84 upbm affinity estimate (log intensity, higher = more binding, comparable within an allelic series) | binding signal (HOXA4 [9]): 9.95 upbm affinity estimate (log intensity, higher = more binding, comparable within an allelic series) | binding signal (HOXA4 [10]): 9.77 upbm affinity estimate (log intensity, higher = more binding, comparable within an allelic series) | binding signal (NKX2-5 [5]): 9 upbm affinity estimate (log intensity, higher = more binding, comparable within an allelic series)

CCCTGGCC
binding signal (NKX2-5 [1]): 8.8 upbm affinity estimate (log intensity, higher = more binding, comparable within an allelic series) | binding signal (HOXA2 [11]): 6.94 upbm affinity estimate (log intensity, higher = more binding, comparable within an allelic series) | binding signal (MSX2 [12]): 9.39 upbm affinity estimate (log intensity, higher = more binding, comparable within an allelic series) | binding signal (HOXD13 [13]): 9.22 upbm affinity estimate (log intensity, higher = more binding, comparable within an allelic series) | binding signal (HOXA2 [14]): 10.1 upbm affinity estimate (log intensity, higher = more binding, comparable within an allelic series) | binding signal (HOXD13 [15]): 9.28 upbm affinity estimate (log intensity, higher = more binding, comparable within an allelic series) | binding signal (MSX2 [16]): 9.37 upbm affinity estimate (log intensity, higher = more binding, comparable within an allelic series) | binding signal (VAX1 [17]): 6.64 upbm affinity estimate (log intensity, higher = more binding, comparable within an allelic series) | binding signal (HOXD13 [18]): 9.38 upbm affinity estimate (log intensity, higher = more binding, comparable within an allelic series) | binding signal (MSX2 [19]): 9.41 upbm affinity estimate (log intensity, higher = more binding, comparable within an allelic series) | binding signal (VAX1 [20]): 6.9 upbm affinity estimate (log intensity, higher = more binding, comparable within an allelic series) | binding signal (HOXA2 [21]): 10.4 upbm affinity estimate (log intensity, higher = more binding, comparable within an allelic series) | binding signal (HOXA2 [22]): 6.83 upbm affinity estimate (log intensity, higher = more binding, comparable within an allelic series) | binding signal (VAX1 [23]): 6.7 upbm affinity estimate (log intensity, higher = more binding, comparable within an allelic series) | binding signal (NKX2-5 [5]): 8.75 upbm affinity estimate (log intensity, higher = more binding, comparable within an allelic series)

GTCTAGAC
binding signal (NKX2-5 [1]): 9.21 upbm affinity estimate (log intensity, higher = more binding, comparable within an allelic series) | binding signal (HOXA4 [7]): 9.98 upbm affinity estimate (log intensity, higher = more binding, comparable within an allelic series) | binding signal (PRRX1 [24]): 9.59 upbm affinity estimate (log intensity, higher = more binding, comparable within an allelic series) | binding signal (HOXA4 [8]): 10.1 upbm affinity estimate (log intensity, higher = more binding, comparable within an allelic series) | binding signal (NKX2-6 [3]): 10.1 upbm affinity estimate (log intensity, higher = more binding, comparable within an allelic series) | binding signal (HOXA4 [9]): 9.99 upbm affinity estimate (log intensity, higher = more binding, comparable within an allelic series) | binding signal (NKX2-6 [4]): 9.52 upbm affinity estimate (log intensity, higher = more binding, comparable within an allelic series) | binding signal (HOXA4 [10]): 10 upbm affinity estimate (log intensity, higher = more binding, comparable within an allelic series) | binding signal (PRRX1 [25]): 9.88 upbm affinity estimate (log intensity, higher = more binding, comparable within an allelic series) | binding signal (NKX2-5 [5]): 9.52 upbm affinity estimate (log intensity, higher = more binding, comparable within an allelic series)

CAGAGCCG
binding signal (NKX2-5 [1]): 8.74 upbm affinity estimate (log intensity, higher = more binding, comparable within an allelic series) | binding signal (HOXA7 [26]): 8.45 upbm affinity estimate (log intensity, higher = more binding, comparable within an allelic series) | binding signal (HOXB6 [2]): 8.99 upbm affinity estimate (log intensity, higher = more binding, comparable within an allelic series) | binding signal (HOXA7 [27]): 8.36 upbm affinity estimate (log intensity, higher = more binding, comparable within an allelic series) | binding signal (NKX2-5 [5]): 8.8 upbm affinity estimate (log intensity, higher = more binding, comparable within an allelic series) | binding signal (HOXB6 [6]): 9 upbm affinity estimate (log intensity, higher = more binding, comparable within an allelic series)

GCGTGCGA
binding signal (NKX2-5 [1]): 8.9 upbm affinity estimate (log intensity, higher = more binding, comparable within an allelic series) | binding signal (ALX4 [28]): 7.96 upbm affinity estimate (log intensity, higher = more binding, comparable within an allelic series) | binding signal (ALX4 [29]): 8.17 upbm affinity estimate (log intensity, higher = more binding, comparable within an allelic series) | binding signal (NKX2-5 [5]): 8.92 upbm affinity estimate (log intensity, higher = more binding, comparable within an allelic series)
